In the supplement of paper PMC6607015:
Counter-ions that a name gives are not always drawn.

What was measured:
Conditions in all cases: compound concentration in added solution (µM; 5 µl added to 20 µl cells): 10; 18 h
A431 [1] = experiment: LBPA endosome anti-LBPA integrated intensity (sum per cell), Z-score; higher = more LBPA staining
Outline: (§1)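 Per-cell integrated LBPA or filipin intensity, whole-cell or within LBPA endosomes, is expressed as Z-scores normalised in AcuityXpress. HeLa MZ or A431 cells, 3,500 per well in 20 µl, sat on 5 µl of 10 µM compound solution in duplicate 384-well imaging plates for 18 h. They were then fixed in 4% PFA, stained, imaged in four 20× fields per well and segmented using MetaXpress.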

HeLa MZ [2] = experiment: as above
Outline: as §1

A431 [3] = experiment: whole-cell filipin (free cholesterol) integrated intensity, Z-score; higher = more cholesterol staining
Outline: as §1

HeLa MZ [4] = experiment: as above
Outline: as §1

A431 [5] = experiment: filipin (cholesterol) integrated intensity within LBPA endosomes, Z-score; higher = more cholesterol in LBPA endosomes
Outline: as §1

HeLa MZ [6] = experiment: as above
Outline: as §1

Row | SMILES | LBPA endosome anti-LBPA integrated intensity (z-score) (A431 [1]) | LBPA endosome anti-LBPA integrated intensity (z-score) (HeLa MZ [2]) | whole-cell filipin (z-score) (A431 [3]) | whole-cell filipin (z-score) (HeLa MZ [4]) | filipin (z-score) (A431 [5]) | filipin (z-score) (HeLa MZ [6])
1 | O=C(c1ccc(F)cc1)C1CCN(CCn2c(=O)[nH]c3ccccc3c2=O)CC1 [Ketanserin tartrate hydrate] | 0.533 | 0.294 | 0.959 | 0.523 | 0.805 | 0.808
2 | COc1ccc(-c2ccc(=N)n(CCCC(=O)O)n2)cc1 [Gabazine bromide] | -0.561 | -0.0518 | -0.811 | -0.576 | -0.574 | -0.549
3 | O=C(O)c1cccnc1 [Niacin] | -0.578 | -1.61 | -0.557 | -0.648 | -0.464 | -0.617
4 | CC(C)/N=c1\cc2n(-c3ccc(Cl)cc3)c3ccccc3nc-2cc1Nc1ccc(Cl)cc1 [Clofazimine] | 1.95 | 1.42 | -0.119 | -1.15 | 0.416 | -0.0158
5 | CN(C)CCOC(=O)COc1ccc(Cl)cc1 [Meclofenoxate hydrochloride] | -0.454 | -0.858 | -0.411 | -0.563 | -0.417 | -0.533
6 | NS(=O)(=O)c1cc2c(cc1Cl)N=C(CSCc1ccccc1)NS2(=O)=O [Benzthiazide] | -0.596 | -0.997 | -0.0125 | -0.328 | -0.513 | -0.593
7 | C#C[C@]1(O)CC[C@H]2[C@@H]3CCc4cc(O)ccc4[C@H]3CC[C@@]21C [Ethinylestradiol] | -0.522 | -1.4 | -0.139 | -0.678 | -0.442 | -0.49
8 | NC(Cc1cc(I)c(Oc2cc(I)c(O)c(I)c2)c(I)c1)C(=O)O (configuration not stated) [Thyroxine (L)] | -0.687 | -1.35 | -1.1 | -0.619 | -0.586 | -0.6
9 | CN(c1nccc(=O)[nH]1)C1CCN(c2nc3ccccc3n2Cc2ccc(F)cc2)CC1 [Mizolastine] | -0.6 | 0.425 | -0.708 | 0.222 | -0.551 | 0.0832
10 | CO[C@H]1/C=C/O[C@@]2(C)Oc3c(C)c(O)c4c(c3C2=O)C2=NC3(CCN(CC(C)C)CC3)NC2=C(NC(=O)/C(C)=C\C=C\[C@H](C)[C@H](O)[C@@H](C)[C@@H](O)[C@@H](C)[C@H](OC(C)=O)[C@@H]1C)C4=O [Rifabutin] | -0.125 | 1.08 | 0.49 | 0.136 | -0.0844 | 0.633
11 | CN(Cc1cnc2nc(N)nc(N)c2n1)c1ccc(C(=O)N[C@@H](CCC(=O)O)C(=O)O)cc1 (racemic) [Amethopterin (R,S)] | -0.376 | 2.61 | 0.379 | 2.03 | -0.749 | -0.934
12 | COc1ccc2cc(CCC(C)=O)ccc2c1 [Nabumetone] | -0.302 | 0.891 | -0.304 | 0.488 | -0.495 | -0.175
13 | CC(C)(C)C(=O)OCOC(=O)[C@@H]1N2C(=O)[C@@H](/N=C/N3CCCCCC3)[C@H]2SC1(C)C [Pivmecillinam hydrochloride] | -0.535 | -0.482 | -0.185 | -0.0756 | -0.424 | -0.445
14 | CC(C(=O)O)c1ccc(-c2ccccc2)c(F)c1 (configuration not stated) [Flurbiprofen] | -0.227 | 0.0649 | 0.155 | -0.426 | -0.328 | -0.513
15 | COc1cc(-c2ccc(=O)[nH]n2)ccc1OC(F)F [Zardaverine] | -0.319 | 0.0365 | 0.286 | 0.356 | -0.298 | -0.332
16 | C#Cc1cccc(Nc2ncnc3cc(OCCOC)c(OCCOC)cc23)c1 [Erlotinib] | 1.24 | 2.03 | -0.02 | 0.532 | 0.124 | 0.831
17 | NC(=O)N/N=C/c1ccc([N+](=O)[O-])o1 [Nitrofural] | -0.562 | -0.605 | -0.633 | -0.478 | -0.506 | -0.689
18 | COc1cnc(NS(=O)(=O)c2ccc(N)cc2)nc1 [Sulfameter] | -0.428 | -0.0725 | -0.426 | -0.359 | -0.447 | -0.542
19 | Cc1cc2c(cc1S(N)(=O)=O)S(=O)(=O)CCC2 [Meticrane] | -0.412 | -0.455 | -0.803 | -0.699 | -0.464 | -0.558
20 | CN(Cc1ccc(C(C)(C)C)cc1)Cc1cccc2ccccc12 [Butenafine Hydrochloride] | -0.698 | -1.43 | -0.644 | -0.481 | -0.512 | -0.793
21 | OCCN(CCO)c1nc(N2CCCCC2)c2nc(N(CCO)CCO)nc(N3CCCCC3)c2n1 [Dipyridamole] | 0.808 | 0.577 | -0.543 | -0.536 | -0.2 | -0.39
22 | N=C(N)NCCN1CCCCCCC1 [Guanethidine sulfate] | -0.647 | -1.05 | -0.871 | -0.0594 | -0.596 | -0.454
23 | Nc1ccc(S(N)(=O)=O)cc1 [Sulfanilamide] | -0.59 | -0.84 | -0.27 | 0.397 | -0.496 | -0.373
24 | NS(=O)(=O)c1cc(Cl)c(Cl)c(S(N)(=O)=O)c1 [Dichlorphenamide] | -0.34 | -0.217 | -0.00386 | 0.196 | -0.409 | -0.301

Row | SMILES | LBPA endosome anti-LBPA integrated intensity (z-score) (A431 [1]) | LBPA endosome anti-LBPA integrated intensity (z-score) (HeLa MZ [2]) | whole-cell filipin (z-score) (A431 [3]) | whole-cell filipin (z-score) (HeLa MZ [4]) | filipin (z-score) (A431 [5]) | filipin (z-score) (HeLa MZ [6])
25 | CC(C)(C(=O)c1cccnc1)c1cccnc1 [Metyrapone] | -0.435 | -0.575 | -0.128 | -0.599 | -0.359 | -0.375
26 | O=C1c2ccccc2C(=O)C1c1ccccc1 [Phenindione] | -0.457 | 0.398 | -0.346 | -0.343 | -0.498 | -0.468
27 | NC(=O)N1c2ccccc2CC(=O)c2ccccc21 [Oxcarbazepine] | -0.669 | -1.06 | -0.767 | -1.13 | -0.582 | -0.729
28 | Cc1ccc(-c2ncc(Cl)cc2-c2ccc(S(C)(=O)=O)cc2)cn1 [Etoricoxib] | -0.471 | -1.03 | -0.752 | -0.603 | -0.543 | -0.516
29 | Cc1cc(=O)n(-c2ccccc2)n1C [Antipyrine] | -0.333 | -0.475 | -0.316 | -0.0627 | -0.425 | -0.342
30 | C[C@H](N)[C@H](O)c1cccc(O)c1 [Metaraminol bitartrate] | -0.242 | -0.0318 | -0.347 | -0.355 | -0.416 | -0.505
31 | Cc1ncc([N+](=O)[O-])n1CCO [Metronidazole] | -0.639 | -1.28 | -1.11 | -0.583 | -0.459 | -0.544
32 | COc1cc2nc(N3CCN(C(=O)c4ccco4)CC3)nc(N)c2cc1OC [Prazosin hydrochloride] | 2.82 | 1.41 | 1.2 | 0.626 | 0.829 | 0.146
33 | Oc1ncnc2[nH]ncc12 [Allopurinol] | -0.351 | 0.486 | -0.157 | -0.285 | -0.415 | -0.506
34 | CN1CCC(OC(c2ccccc2)c2ccccc2)CC1 [Diphenylpyraline hydrochloride] | 0.268 | 1.06 | 0.89 | 0.448 | 0.505 | 0.456
35 | CCN1CCC[C@H]1CNC(=O)c1c(O)c(Cl)cc(Cl)c1OC [Raclopride] | -0.484 | -0.235 | -0.93 | -0.588 | -0.489 | -0.47
36 | CCOc1nc2cccc(C(=O)O)c2n1Cc1ccc(-c2ccccc2-c2nnn[nH]2)cc1 [Candesartan] | -0.346 | 0.346 | 0.0521 | 0.386 | -0.389 | -0.218
37 | Cc1cc(NC(=O)C2=C(O)c3ccccc3S(=O)(=O)N2C)no1 [Isoxicam] | -0.656 | -1.14 | -0.786 | -0.746 | -0.604 | -0.633
38 | Cc1ccccc1N1C(=O)c2cc(S(N)(=O)=O)c(Cl)cc2NC1C (configuration not stated) [Metolazone] | -0.495 | -0.0744 | -0.881 | 0.441 | -0.436 | -0.348
39 | CN(C)CC/C=C1/c2ccccc2Sc2ccc(Cl)cc21 [Chlorprothixene hydrochloride] | 4.13 | 2.63 | 1.46 | 0.54 | 2.61 | 2.32
40 | CNCCCC1c2ccccc2C=Cc2ccccc21 [Protriptyline hydrochloride] | 2.36 | 2.29 | 1.72 | 0.684 | 2.34 | 2.5
41 | CC=CC(=O)N(CC)c1ccccc1C [Crotamiton] | -0.66 | -1.3 | -0.358 | -0.316 | -0.501 | -0.424
42 | COCCOC(=O)C1=C(C)NC(C)=C(C(=O)OC/C=C/c2ccccc2)C1c1cccc([N+](=O)[O-])c1 (configuration not stated) [Cilnidipine] | 0.601 | 0.589 | 1.38 | -0.377 | 0.591 | 0.579
43 | O=C1c2ccccc2S(=O)(=O)N1CCCCN1CCN(c2ncccn2)CC1 [Ipsapirone] | -0.419 | 0.911 | -0.664 | -0.262 | -0.426 | 0.0372
44 | CCN(CC)CCOC(=O)C1(C2CCCCC2)CCCCC1 [Dicyclomine hydrochloride] | -0.0951 | 0.203 | 0.137 | -0.144 | 0.0207 | 0.0362
45 | N=C(N)c1ccc(OCCCCCOc2ccc(C(=N)N)cc2)cc1 [Pentamidine isethionate] | -0.319 | -1.47 | -0.429 | -0.57 | -0.313 | -0.712
46 | O=C(c1ccccc1)c1ccc2n1CCC2C(=O)O (configuration not stated) [Ketorolac tromethamine] | -0.483 | 0.0549 | -0.702 | -0.443 | -0.478 | -0.538
47 | CCCCOc1ccc(CC(=O)NO)cc1 [Bufexamac] | -0.196 | -0.501 | -0.337 | -0.569 | -0.313 | -0.483
